Screens from PubChem BioAssay.
Dicer inh: inhibitors of Dicer pre-microRNA processing, primary screen, biochemical, cat-ELCCA, chemiluminescence | actives 6% (n = 47,000) | Endoribonuclease Dicer (Homo sapiens), Q9UPY3 | z-score at 25 µM | AID 1347074, 2019 | cat-ELCCA pre-miR-21 Dicer processing; active compounds read high; in the data active = z-score above about 3, passing the limit was not always enough;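 note: plate controls were vehicle for no effect and no enzyme for full effect; higher signal means more uncleaved substrate so more Dicer inhibition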
* = called active by the depositor. This is one part of a sample in which hits are shown more often than they occur.

SMILES | Dicer inh
CC(=O)Cn1cnc2c(sc3nc(C)cc(C)c32)c1=O | 0.8
Cc1cc(N)c(-n2c(-c3ccc(Cl)cc3)cn3c4c(=O)n(C)c(=O)n(C)c4nc23)cc1C | -1.2
O=C(O)/C=C/C(=O)NCCCCCCNC(=O)/C=C/C(=O)O | 0.82
CC(=O)Nc1cccc(-n2nnc(SCc3ccccc3)n2)c1 | 1.1
O=C(NCc1ccc2c(c1)OCO2)C1CC(c2cccc(Br)c2)=NO1 (stereo not drawn) | -0.75
CC(=O)/C(N=Nc1c(F)cccc1F)=C(\C)O | 3.4*
COCCNc1nc2c(c(=O)n(C)c(=O)n2C)n1Cc1ccc(Br)cc1 | 1.7
N#C/C(=C\c1ccc(C#Cc2ccccc2)s1)C(=O)c1cccs1 | -1.2
CCCCc1[nH]nc2c1C1(CCN(C(=O)OCC)CC1)C(C#N)=C(N)O2 | -5.2
CC(C)(C)c1cc2nc(-c3cccc([N+](=O)[O-])c3)cc(C(F)(F)F)n2n1 | 0.36
C=CCNC(=O)CSc1nc(-c2ccco2)cc(C(F)(F)F)n1 | 0.27
Cc1ccc2nc(-c3ccc(Cl)c(C)c3)cn2c1 | 0.09
CCOC(=O)C(C(=O)OCC)=C(Nc1ccc(Cl)cc1)SC | 0.39
O=C(Oc1cccc(Br)c1)c1ccco1 | 2.9
CCOC(=O)CNC(=O)c1ccc(Cl)cc1 | -0.21
Cc1ccc(-c2nc(C3CCCCC3)no2)cc1 | 0.01
COc1ccc(C(=O)Cn2c3ccccc3n3nc(-c4ccccc4)nc23)cc1 | 0.26
Nc1ncnc2nc(SCCC(=O)O)[nH]c12 | 3.8*
CC(=O)CSc1nnc2sc3ccccc3n12 | -0.21
C/C(Cc1nnn(-c2cc(C)on2)n1)=N\OC(=O)Nc1ccc(Cl)cc1 | 0.71
CCOC(=O)c1cc(C#N)c(Nc2cccc(Cl)c2)nc1C(F)(F)F | -1.3
CCOC(=O)NC(NC(C)c1ccccc1)(C(F)(F)F)C(F)(F)F (stereo not drawn) | -0.53
O=C(O)CCC(=O)c1ccc2c(c1)NC(=O)CO2 | -0.6
COc1ccc(/C(O)=C2\C(=O)C(=O)N(CCCN(C)C)C2c2ccc(N(C)C)cc2)cc1 (stereo not drawn) | 1.1
Cc1ccc(-c2nc3n(n2)C(=O)CC(c2ccc4c(c2)OCO4)S3)cc1 (stereo not drawn) | -0.11
SMILES | Dicer inh
COC(=O)Cc1nc(NC(=O)C2CCC2C(=O)O)sc1C (stereo not drawn) | 3.3*
CC(C)NC(=O)N(Cc1cccnc1)Cc1cccc(Cl)c1Cl | -0.04
COc1ccc(/C=N/NC(=O)N/N=C/c2ccc(OC)c(Br)c2)cc1Br | 0.74
CNC(=O)Cc1c(Cl)sc2ccccc12 | -1.9
CCOC(=O)c1c(NC(=O)COc2ccccc2)sc2c1CCC2 | 0.34
CCCC1SC2=NC(C)=C(C(=O)OCC)C(c3ccccc3)N2C1=O (stereo not drawn) | -2.7
CCOC(=O)c1c(NC(=O)c2ccco2)sc2c1CCC(C)C2 (stereo not drawn) | 3.3*
O=S(=O)(Nc1ccccc1N1CCCCC1)c1ccc(C(F)(F)F)cc1 | 3.3*
O=C(Nc1ccc(F)cc1F)c1sc2ccccc2c1Cl | 0.98
CNc1ncnc(NNC(=O)Nc2cccc(Cl)c2)c1[N+](=O)[O-] | 1.6
COc1ccc(C2CC(=O)C3=C(C2)Nc2ccccc2NC3c2ccccc2Cl)cc1OC (stereo not drawn) | 0.78
O=C(CC1(O)C(=O)N(CCc2ccccc2)c2ccc(Cl)cc21)c1cccs1 (stereo not drawn) | 4.2*
C=CCNC(=S)NNC(=O)c1sc2nnc(-c3ccccc3)c(-c3ccccc3)c2c1N | 16
CC1=CC(C)(C)Nc2ccc(OC(=O)Cc3cccc4ccccc34)cc21 | 1.5
N#Cc1cnn(-c2ccccc2)c1-n1cccc1 | -0.14
CCCCC1(O)CC(c2ccc(OC)cc2)NC(c2ccc(OC)cc2)C1C (stereo not drawn) | 3.2*
CC(C)CC(=O)N1c2ccccc2NC2=C(C(=O)CC(C)(C)C2)C1c1cccs1 (stereo not drawn) | 0.36
CSC(=NC(=O)c1c(Cl)cccc1Cl)N1CCCC(C)C1 (stereo not drawn) | -0.22
CCn1c(SCC(=O)c2c[nH]c3ccccc23)nnc1-c1cccs1 | 2.1
CC1=CC(C)(C)Nc2ccc(OC(=O)c3ccc(Cl)cc3)cc21 | 4.6
O=S1(=O)N=C(Nc2ccc(N3CCCCC3)c(Cl)c2)c2ccccc21 | 1.6
CCS(=O)(=O)N1CCN(Cc2c[nH]c3ccccc23)CC1 | 3.5*
O=c1oc2c(Cl)cc(NS(=O)(=O)c3ccccc3)cc2s1 | 11*
COc1cccc(C2Nc3c(C)cccc3-c3cc(C)nn32)c1O (stereo not drawn) | 4.9*
CSc1nc2ccccc2n1CCOc1ccc(Cl)cc1 | 0.23
CN(C)c1ccc(/C=C/c2nc3ccccc3c(=O)[nH]2)cc1 | 5.5*
CNC(=S)N/N=C/c1ccc(OC)c(Br)c1 | 1.2
Cc1cc(C)c2nc(C3C(=O)c4ccccc4C3=O)ccc2c1 | -1.2
CCOc1cc(-n2c(C)ccc2C)c(OCC)cc1N1CCOCC1 | -2.1
